The values below come from article PMC4336329 (PLoS ONE, 2015).

About 2,200 (0.71%) of roughly 310,000 compounds showed an effect of 50% or more. The effect is printed as a negative number. What follows is part of a selection rich in strong results, with near analogues and random picks from the rest.

Chain of human ether-à-go-go-related gene (hERG) potassium channel (Q12809 whole entry, looked up): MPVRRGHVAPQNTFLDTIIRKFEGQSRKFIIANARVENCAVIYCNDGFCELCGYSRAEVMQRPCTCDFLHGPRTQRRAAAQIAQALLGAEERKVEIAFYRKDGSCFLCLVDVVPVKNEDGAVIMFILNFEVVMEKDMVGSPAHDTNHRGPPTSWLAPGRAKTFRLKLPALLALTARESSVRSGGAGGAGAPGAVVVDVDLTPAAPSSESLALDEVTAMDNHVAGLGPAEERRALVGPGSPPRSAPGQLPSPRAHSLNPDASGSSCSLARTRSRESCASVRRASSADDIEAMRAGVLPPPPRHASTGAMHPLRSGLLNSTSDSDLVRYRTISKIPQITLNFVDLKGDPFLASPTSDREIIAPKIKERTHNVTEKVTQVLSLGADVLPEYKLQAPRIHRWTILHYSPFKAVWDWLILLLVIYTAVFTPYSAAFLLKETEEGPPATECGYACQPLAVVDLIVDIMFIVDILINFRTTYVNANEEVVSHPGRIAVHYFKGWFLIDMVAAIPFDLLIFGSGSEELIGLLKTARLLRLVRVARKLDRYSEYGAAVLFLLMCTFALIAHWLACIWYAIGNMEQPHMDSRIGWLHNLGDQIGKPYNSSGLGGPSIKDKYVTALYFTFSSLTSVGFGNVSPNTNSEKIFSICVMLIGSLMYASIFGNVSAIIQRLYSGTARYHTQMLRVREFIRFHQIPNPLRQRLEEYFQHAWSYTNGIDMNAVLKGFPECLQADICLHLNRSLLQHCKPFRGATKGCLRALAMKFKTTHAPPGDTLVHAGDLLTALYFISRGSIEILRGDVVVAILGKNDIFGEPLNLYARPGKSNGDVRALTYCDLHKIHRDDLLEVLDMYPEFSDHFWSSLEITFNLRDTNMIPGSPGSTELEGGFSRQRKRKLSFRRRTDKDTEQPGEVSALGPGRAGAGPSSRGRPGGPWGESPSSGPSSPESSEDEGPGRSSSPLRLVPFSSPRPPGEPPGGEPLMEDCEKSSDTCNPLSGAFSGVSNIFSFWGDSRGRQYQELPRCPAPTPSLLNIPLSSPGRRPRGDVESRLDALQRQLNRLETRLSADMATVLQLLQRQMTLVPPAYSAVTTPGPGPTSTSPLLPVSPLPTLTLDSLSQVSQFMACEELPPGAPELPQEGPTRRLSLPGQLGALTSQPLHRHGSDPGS

This experiment has as its target human ether-à-go-go-related gene (hERG) potassium channel (human, UniProt Q12809). The experiment is described as follows: primary screen, population patch clamp on CHO cells stably expressing hERG; higher = less effect of the substance. How it is done:
Briefly, Chinese hamster ovary (CHO) cells stably expressing the hERG channel were dislodged from tissue culture flasks and dispensed into PPC plates. […] During the recording, background leak currents were estimated by a 100 ms step to -80 mV from an initial holding potential of -70 mV and subtracted from the subsequent current measurement. The campaign was conducted in two phases using slight differences in recording protocol. In the first phase, the initial voltage pulse used a 100 ms step to -30 mV from a holding potential of -70 mV, a 2 s conditioning step to +25 mV, and a 2 s test step to -30 mV. During the second phase of the screen, the potential during the conditioning step was raised to +45 mV. In both phases of the campaign, a secondary voltage pulse was applied using the same parameters as the second phase initial pulse. The initial and secondary pulses were applied in the absence of compound, and upon application of 1 μM and 10 μM test concentrations. Small molecule effects on hERG current density were quantified by […].
Take `CCCCN(C)C(=O)c1nc2ccccn2c1CN1CCSCC1`: the “hERG current change (%, negative = inhibition) at 1uM” value turned out to be 12.1%.
The same measure for `O=C(COc1ccccc1Cl)N1CCN(c2ccc([N+](=O)[O-])c(N3CCCCC3)c2)CC1`: 0.717%; for `COc1ccc(C(=O)NC(=S)N2CC(C)OC(C)C2)cc1OC` (stereo not drawn): 7.44%; for `CCc1cc(=O)oc2cc(C)cc(OCC(=O)NCc3ccncc3)c12`: -8.01%.
The same measure for `O=C(Cn1cc(/C=C\[N+](=O)[O-])c2ccccc21)Nc1ccccc1`: 8.45%.
The same measure for `CCC(C)N(C)C(=O)c1cc2ccccc2c(-c2ccccc2Cl)n1` (stereo not drawn): -5.29%; for `CCCn1c2ccccc2c2cnn(CC(=O)NCCOC)c(=O)c21`: 6.19%.
On to `COc1cc(NC(=O)CN2CCN(Cc3ccc4c(c3)OCO4)CC2)cc(OC)c1.O=C(O)C(=O)O`, for which the “hERG current change (%, negative = inhibition) at 1uM” value is given as -9.16%.
The same measure for `COc1cccc(C(=O)NC2CCCN(C3Cc4ccccc4C3)C2)c1OC` (stereo not drawn): 0.941%; for `Cn1c(CCN2CCOCC2)nc2cc(NC(=O)COc3ccc(Cl)cc3)ccc21`: 2%; for `O=C(NCc1ccccc1)c1onc(CSc2ccc(F)cc2)c1C(=O)NCCCN1CCOCC1`: -54.9%.
The same measure for `Cc1cccc(NC(=S)Nn2cnnc2)c1C`: 10.9%.
Consider `COc1cccc(OCc2cc(C(=O)NCc3cnc4ccccn34)no2)c1`, for which the “hERG current change (%, negative = inhibition) at 1uM” value is on record as 3.98%.
The result for `COCCn1nnnc1C(c1ccc(OC)c(OC)c1)N1CCN(c2nc3ccccc3s2)CC1` (stereo not drawn) reads 2.83%.
The result for `Cc1ccc2nc3c(cc(C(=O)NCc4ccco4)c(=N)n3Cc3ccco3)c(=O)n2c1` reads -86.5%; that for `O=C1NCCN(Cc2cccc(Oc3ccccc3)c2)C1CC(=O)N1CCCO1` (stereo not drawn), 12.1%; that for `CNC(=O)/C(=C\C=C\c1ccccc1)NC(=O)c1ccc([N+](=O)[O-])cc1`, -85%.
Turning to `CC(C)C[C@@H](CO)NC(=O)CC[C@H](NC(=O)OC(C)(C)C)C(=O)N(Cc1ccccc1)Cc1ccccc1`, the “hERG current change (%, negative = inhibition) at 1uM” value is given as 16%.
As for `Cc1cc(C)nc(N2CCC(CNC(=O)CCc3ccccc3)CC2)n1`, the “hERG current change (%, negative = inhibition) at 1uM” value is recorded as 20.4%.
The same measure for `CN1CCN(C(=O)/C(=C/c2ccc(F)cc2)NC(=O)c2ccccc2)CC1`: -80.8%.
Turning to `CCn1c(/C=C/Nc2ccccc2)[n+](CC)c2ccc(Cl)cc21.[I-]`, the “hERG current change (%, negative = inhibition) at 1uM” value is on record as -82.8%.
Turning to `O=C(Nc1ccnn1C1CCN(Cc2ccc(Cl)cc2)CC1)C1CCCC1`, the “hERG current change (%, negative = inhibition) at 1uM” value is recorded as -37.2%.
The same measure for `CCN(CC)S(=O)(=O)c1cc(NC(=O)C(C)N2CCc3ccccc32)ccc1C` (stereo not drawn): 9.99%; for `Cc1noc(C)c1COC(=O)c1cccc(S(=O)(=O)N2c3ccccc3CC2C)c1` (stereo not drawn): 10.5%.
The result for `Cc1ccc(NC(=O)c2noc(C(C)C)c2[N+](=O)[O-])cc1` reads 4.81%; that for `COc1ccc(CCN2CC(C(=O)O)CC2=O)cc1OC` (stereo not drawn), 2.95%; that for `CCN(CC)c1ccc(NC(=O)CN2CCN(CC(=O)Nc3ccccc3OC)CC2)cc1`, -0.407%.
The result for `CCOCCn1c(=O)c2c(nc3n2CC(C)CN3CCc2ccccc2)n(C)c1=O` (stereo not drawn) reads -58.9%; that for `COc1ccc(C(CNC(=O)COc2ccccc2)N2CCCCC2)cc1` (stereo not drawn), -4.21%.
As to `O=S(=O)(Nc1nc2ccccc2nc1Cl)c1ccc2c(c1)OCCO2`, the “hERG current change (%, negative = inhibition) at 1uM” value turned out to be 8.99%.
The result for `COc1cccc(C(=O)Nc2ccncc2)c1OC` reads 9.58%; that for `CCC(=O)N(CC)c1nc(-c2cc(OC)ccc2OC)cs1`, 12.9%; that for `O=C(CCN1CCN(CC(=O)Nc2ccccc2Cl)CC1)Nc1ccccc1F`, -54%.
The same measure for `CCCCN(CCCC)CC(O)COc1ccccc1C(=O)Nc1ccccc1` (stereo not drawn): -55%; for `CCc1oc(C(=O)O)cc1COC`: -4.45%; for `COc1ccc(C2(c3cccc(O)c3OC)CCN(C(C)=O)CC2)cc1O`: 17.8%.
For the compound `CCOc1cc(/C=C2\C(=O)ON=C2c2ccccc2)ccc1OC`, the “hERG current change (%, negative = inhibition) at 1uM” value was 17.4%.
The result for `COc1ccc(C(=O)c2c3ccc([N+](=O)[O-])cc3[n+]([O-])n2CCC[NH3+])cc1.[Cl-]` reads -13.5%.
The same measure for `COc1ccc2nc(C)cc(N3CCN(c4ccccc4)CC3)c2c1`: -29%; for `COc1ccc(COCC(O)CN2CCC(CN3C(=O)c4cccc5cccc(c45)C3=O)CC2)cc1OC.Cl` (stereo not drawn): -20.2%.
With `O=C(NCCCn1ccnc1)/C(=C\c1ccccc1Cl)NC(=O)c1ccccc1`, the “hERG current change (%, negative = inhibition) at 1uM” value came to 6.1%.
The same measure for `COc1ccc(Cc2nc3c4c(ncn3n2)Oc2ccc3ccccc3c2C4c2ccc(OC)c(OC)c2)cc1` (stereo not drawn): 5.71%.
As for `Cc1cc(C)c2c(CN3CCN(Cc4ccc5c(c4)OCO5)CC3)cc(=O)oc2c1`, the “hERG current change (%, negative = inhibition) at 1uM” value is listed as -50.3%.
On to `C#Cc1ccc(CN2CCN(CCCc3ccccc3)C(CCO)C2)cc1` (stereo not drawn), for which the “hERG current change (%, negative = inhibition) at 1uM” value is on record as -14.1%.
The result for `COc1cccc(CN2CCCC(C(=O)c3ccccc3SC)C2)c1O` (stereo not drawn) reads -76.9%; that for `COc1ccccc1N1CCN(CC(=O)c2ccc(F)cc2)CC1.Cl`, 16.7%; that for `O=C(C1CCN(C2CCN(C/C(Cl)=C/c3ccccc3)CC2)CC1)N1CCOCC1`, -33.8%.
The same measure for `CCCNc1nc(C)cc(-c2cc(C(=O)NCc3ccccc3)on2)n1`: 12%; for `CCSc1nnc(NC(=O)Nc2cccc(C)c2)s1`: 12.2%; for `COc1cc(NC(=O)CCS(=O)(=O)c2ccc3nc(C)sc3c2)cc(OC)c1OC`: 15.8%.
The result for `CC1NC(=O)N(C)C2NC(=O)N(C)C(c3ccccc3)C12` (stereo not drawn) reads 11.1%; that for `CCC(O)(CCN1CCCCC1)c1ccccc1` (stereo not drawn), 3.27%; that for `COc1ccc(S(=O)(=O)NCc2c(-c3ccccc3)noc2C)c(OC)c1`, 3.4%.
In the case of `CC(C)CC(=O)Nc1nnc(S(=O)(=O)N(C)Cc2ccco2)s1`, the “hERG current change (%, negative = inhibition) at 1uM” value is reported as 21%.
The result for `CN1/C(=C/C=C(C#N)C#N)C(C)(C)c2ccccc21` reads 10.9%; that for `CCC1(CC)C(=O)NC(=O)NC1=NCCc1c[nH]c2ccccc12`, 21.2%; that for `COc1ccccc1C(=O)C1CCCN(C(=O)c2cccc(-n3cccn3)c2)C1` (stereo not drawn), 9.07%.
The result for `CCOC(=O)c1cc2c(=O)n3cccc(C)c3nc2n(CCCOC)c1=NC(=O)c1cccnc1` reads -65.4%; that for `COc1ccc(/C=N/NC(=O)c2ccccc2)cc1CN1CCN(c2ccc(F)cc2)CC1`, -62.1%.
The result for `CN1C2CCC1CC(N(CCc1ccccc1)C(=O)c1ccc(Cl)cc1)C2.Cl` (stereo not drawn) reads -78.8%; that for `COc1ccccc1C(=O)N/C(=C/c1ccc(Br)cc1)C(=O)NCCO`, 1.21%.
For `Cc1ccc(C(=O)N/C(=C/c2ccco2)C(=O)N2CCOCC2)cc1`, the “hERG current change (%, negative = inhibition) at 1uM” value is listed as 8.19%.
The same measure for `CCOc1ccc(C(C)=O)cc1CN1C(=O)NC2(CCCCCC2)C1=O`: 13.5%; for `O=C(CN1CCN(S(=O)(=O)c2ccccc2)CC1)Nc1ccccc1C(=O)NC1CC1`: 1.22%; for `CCOC(=O)c1nc2cc3n(c(CC(C)C)c-2c1C)CC(C)=C3C.Cl`: -54.2%.
On to `O=C1CN(S(=O)(=O)c2cccc(C(=O)O)c2)c2ccccc2N1`, for which the “hERG current change (%, negative = inhibition) at 1uM” value is reported as 11.3%.
The same measure for `CCOC(=O)c1nn(-c2ccccc2C)c2nc(CC(C)C)c(C#N)c(=O)n12`: 15.8%; for `CCOc1ccc(C(=S)N2CCOCC2)cc1`: 5.79%; for `CCOc1ccc(-n2c(SCC(N)=O)nnc2-c2cccnc2)cc1`: -3.26%.
The same measure for `CCN(c1ccccc1)c1nc(=O)c2cccnc2s1`: 5.88%; for `NC(=O)c1nsc(C(=O)N(c2ccc(Cl)cc2)C(C(=O)NCC2CCCO2)c2cccs2)c1N` (stereo not drawn): 10.7%; for `CC(C)(C)C(=O)Nc1c(Cl)cccc1OC(F)(F)F`: 12.4%.
The same measure for `OCC1(CCc2ccccc2)CCN(C/C=C/c2ccccc2)CC1`: -86.4%; for `O=c1c2cccc3c2c(nn1CN1CCOCC1)-c1ccccc1-3`: -15.3%; for `O=C(NC1CCCN(c2ccc(C(F)(F)F)cn2)C1)c1ccncc1` (stereo not drawn): -51.8%.
